Each structure is given as a SMILES string. About 83,000 compounds went through this panel and 20% of them were active in at least one assay; those are over-represented in the sample as a whole.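 Percent growth is the endpoint: 0 to 100 indicates growth inhibition (40 means 60% inhibition), 0 means no net growth, and negative values indicate cell death.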 Unmarked numbers belong to inactive results. The source made the active and inactive calls. Rule for the calls: active = growth percent below 10; inactive = the rest.

In the first experiment the test system is ACHN renal. As to the kind of experiment: NCI-60 one-dose screen, 48 h (100 = growth as untreated, 0 = no growth, -100 = all killed). Particulars: 10 µM unless noted.
In the case of `Cn1ccnc1C(=O)/C=C/c1ccc(NC(=O)Nc2ccc(Cl)cc2)cc1`, the growth was 88.4%.
On to `C#Cc1nc(C2=C(C)/C(=N/OCc3ccccc3)CC2)cs1`, for which the growth is 0.823% (active).
On the same count and under the same terms, for `COc1ccc(-n2c(SCC(=O)Nc3ccc(-c4nc5ccccc5[nH]4)cc3)nc3ccccc3c2=O)cc1` the value was 54%.
On the same count and under the same terms, in the case of `COc1cc(OC)c(S(=O)(=O)NNC(=O)c2ccncc2)cc1C(=O)/C=C/c1ccc(C)cc1` it was 98.1%; in that of `COC(=O)C(C)NS(=O)(=O)/N=C1\NC(=O)NC1=C(Cl)Cl` (stereo unspecified), 98.2%.
The same measure, in the same setting: for `COc1ccc(C(=O)/C=C/c2ccc(Oc3nc(NCCO)nc(N4CCOCC4)n3)c(OC)c2)cc1` the value was 62.5%; for `NS(=O)(=O)c1cccc(Nc2nc(SCC(=O)c3ccc(Br)cc3)nc3ccccc23)c1`, 28%.
Take `O=C(N/N=C/c1ccc([N+](=O)[O-])o1)c1[nH]c2ccc(Br)cc2c1-c1ccccc1`: the growth is 16.1%.
In the case of `O=C(N/N=C/c1cccs1)c1[nH]c2ccc(Br)cc2c1-c1ccccc1`, the growth was 28.5%.
The same measure, in the same setting: for `COc1cc2cc(Oc3ccc(NC(=O)c4cccc(C(F)(F)F)c4)cc3)c(C)nc2cc1OCCN1CCCCC1` the value was 80.5%.
Still for that read-out and setting: for `Cc1sc2c(c1C)c(=O)nc1c(-c3nc(-c4ccc(F)cc4)no3)n[nH]n12` the value was 96.5%.
On the same count and under the same terms, for `N#Cc1nc(-c2ccccc2)oc1N1CC[C@@H](CO)C1` the value was 95.9%.
In the case of `Cn1ccnc1C(=O)/C=C/c1ccc(NC(=O)Nc2ccc(F)cc2)cc1`, the growth was 49.5%.
Same read-out and setting: for `COc1ccc(NC2=C(Cl)C(=O)C(C)=C(C)C2=O)cc1OC` the value was 91.4%.
With `NS(=O)(=O)c1ccc(Nc2nc(Nc3ccccc3)nc(-n3nc(-c4ccccc4)cc3-c3ccccc3)n2)cc1`, the growth is 15.3%.
On the same count and under the same terms, for `C#Cc1nc(C2=C(C)C(O)/C(=N/O)C2)cs1` (stereo unspecified) the value was 21.5%; for `Cc1ccc2c(n1)C(=O)C(Cl)=C(Nc1cccc(C(C)C)c1)C2=O`, 50.1%; for `CN1CCc2c(sc3ncnc(N/N=C/c4ccc(Cl)c(Cl)c4)c23)C1`, -84.7% (active).
With `O=C(CSc1nnc(-c2ccc3nc(-c4ccc(Cl)cc4)[nH]c3c2)o1)Nc1ccc(C(=O)/C=C/c2ccc(Cl)cc2)cc1`, the growth is 98.1%.
Same read-out and setting: for `O=C(N/N=C/c1ccc(Br)s1)c1[nH]c2ccc(Br)cc2c1-c1ccccc1` the value was 26.7%; for `C#Cc1nc(C2=C(C)C(O)CC2)cs1` (stereo unspecified), 94.7%.
`O=C(N/N=C/c1ccc[nH]1)c1[nH]c2ccc(Br)cc2c1-c1ccccc1`: the growth is 12.2%.
Still for that read-out and setting: for `COc1ccc(/C=N/NC(=O)c2[nH]c3ccc(Br)cc3c2-c2ccccc2)s1` the value was 27%; for `C/C(=N\NC(N)=O)c1c(O)sc(=O)[nH]c1=O`, 101%; for `C#Cc1nc(C2=C(C)C(=O)/C(=N/OC(C)=O)C2)cs1`, 26.3%.
Consider `Cn1ccnc1C(=O)/C=C/c1ccc(NC(=O)Nc2ccccc2)cc1`, for which the growth was 26.8%.
Same read-out and setting: in the case of `COc1cc(/C=C/C(=O)c2cc(OC)c(OC)c(OC)c2)ccc1OCc1ccccc1` it was 60%; in that of `CC(O)C(NC(=O)C1CCCN1C(=O)CNC(=O)C1CC(=O)NCC(=O)NC(Cc2c[nH]c3ccccc23)C(=O)NC(Cc2ccc(O)cc2)C(=O)NCC(=O)NC(CO)C(=O)NC(CCC(N)=O)C(=O)NC(Cc2c[nH]c3ccccc23)C(=O)N1)C(=O)NCC(=O)NC(CCC(N)=O)C(=O)NC(CCCNC(=N)N)C(=O)NC(CC(=O)O)C(=O)O` (stereo unspecified), 96.2%; in that of `COc1cc(/C=C/C(=O)c2cc(OC)c(OC)c(OC)c2)ccc1OCc1ccc(F)cc1`, 64.8%.
With `O=C(N/N=C/c1ccc([N+](=O)[O-])s1)c1[nH]c2ccc(Br)cc2c1-c1ccccc1`, the growth is 12.7%.
The same measure, in the same setting: for `N#Cc1c(-c2ccc(Cl)cc2)nc2c(-c3ccccc3)c(Nc3ccccc3)nn2c1N` the value was 11%; for `O=C(Oc1ccc2ccc(=O)oc2c1)c1ccc(Cl)cc1`, 106%.
The same measure, in the same setting: for `C#Cc1nc(C2=C(C)C(OC(=O)CCC(=O)O)CC2)cs1` (stereo unspecified) the value was 103%; for `C#Cc1nc(C2=C(C)C(=N\O)/C(=N/O)C2)cs1`, 78.7%; for `O=C(N/N=C/c1ccco1)c1[nH]c2ccc(Br)cc2c1-c1ccccc1`, 29.3%.
On the same count and under the same terms, for `COC(=O)C(Cc1ccccc1)NS(=O)(=O)/N=C1\NC(=O)NC1=C(Cl)Cl` (stereo unspecified) the value was 98.1%; for `N#Cc1ccc(/C=N/NC(=O)c2[nH]c3ccc(Br)cc3c2-c2ccccc2)s1`, 18.2%; for `CCOc1ccc2nc(NC(=O)c3ccc(C(F)(F)F)cc3)sc2c1`, 110%.

The subject of a further experiment is CAKI-1 renal. The experiment is described as above. Particulars: 10 µM unless noted.
For `Cn1ccnc1C(=O)/C=C/c1ccc(NC(=O)Nc2ccc(Cl)cc2)cc1`, the growth is 69.6%.
Regarding `C#Cc1nc(C2=C(C)/C(=N/OCc3ccccc3)CC2)cs1`, the growth was -20.1% (active).
The same measure, in the same setting: for `COc1ccc(-n2c(SCC(=O)Nc3ccc(-c4nc5ccccc5[nH]4)cc3)nc3ccccc3c2=O)cc1` the value was 36.8%.
As to `COc1cc(OC)c(S(=O)(=O)NNC(=O)c2ccncc2)cc1C(=O)/C=C/c1ccc(C)cc1`, the growth is 72.4%.
Still for that read-out and setting: in the case of `COC(=O)C(C)NS(=O)(=O)/N=C1\NC(=O)NC1=C(Cl)Cl` (stereo unspecified) it was 99%; in that of `COc1ccc(C(=O)/C=C/c2ccc(Oc3nc(NCCO)nc(N4CCOCC4)n3)c(OC)c2)cc1`, 56%.
The same measure, in the same setting: for `NS(=O)(=O)c1cccc(Nc2nc(SCC(=O)c3ccc(Br)cc3)nc3ccccc23)c1` the value was -11.3% (active); for `O=C(N/N=C/c1ccc([N+](=O)[O-])o1)c1[nH]c2ccc(Br)cc2c1-c1ccccc1`, 20.3%; for `O=C(N/N=C/c1cccs1)c1[nH]c2ccc(Br)cc2c1-c1ccccc1`, 25.7%.
Turning to `COc1cc2cc(Oc3ccc(NC(=O)c4cccc(C(F)(F)F)c4)cc3)c(C)nc2cc1OCCN1CCCCC1`, the growth was 57.4%.
On the same count and under the same terms, for `Cc1sc2c(c1C)c(=O)nc1c(-c3nc(-c4ccc(F)cc4)no3)n[nH]n12` the value was 92.8%.
Same read-out and setting: in the case of `N#Cc1nc(-c2ccccc2)oc1N1CC[C@@H](CO)C1` it was 91.5%; in that of `Cn1ccnc1C(=O)/C=C/c1ccc(NC(=O)Nc2ccc(F)cc2)cc1`, 55.1%.
On to `COc1ccc(NC2=C(Cl)C(=O)C(C)=C(C)C2=O)cc1OC`, for which the growth was 89.4%.
Still for that read-out and setting: for `NS(=O)(=O)c1ccc(Nc2nc(Nc3ccccc3)nc(-n3nc(-c4ccccc4)cc3-c3ccccc3)n2)cc1` the value was 21%; for `C#Cc1nc(C2=C(C)C(O)/C(=N/O)C2)cs1` (stereo unspecified), 76.5%; for `Cc1ccc2c(n1)C(=O)C(Cl)=C(Nc1cccc(C(C)C)c1)C2=O`, 75.3%.
On to `CN1CCc2c(sc3ncnc(N/N=C/c4ccc(Cl)c(Cl)c4)c23)C1`, for which the growth was 10.6%.
Turning to `O=C(CSc1nnc(-c2ccc3nc(-c4ccc(Cl)cc4)[nH]c3c2)o1)Nc1ccc(C(=O)/C=C/c2ccc(Cl)cc2)cc1`, the growth is 83.6%.
For the molecule `O=C(N/N=C/c1ccc(Br)s1)c1[nH]c2ccc(Br)cc2c1-c1ccccc1`, the growth is 22.8%.
Take `C#Cc1nc(C2=C(C)C(O)CC2)cs1` (stereo unspecified): the growth was 110%.
Same read-out and setting: in the case of `O=C(N/N=C/c1ccc[nH]1)c1[nH]c2ccc(Br)cc2c1-c1ccccc1` it was 21.2%; in that of `COc1ccc(/C=N/NC(=O)c2[nH]c3ccc(Br)cc3c2-c2ccccc2)s1`, 24.5%; in that of `C/C(=N\NC(N)=O)c1c(O)sc(=O)[nH]c1=O`, 96.9%.
The same measure, in the same setting: in the case of `C#Cc1nc(C2=C(C)C(=O)/C(=N/OC(C)=O)C2)cs1` it was 58.5%; in that of `Cn1ccnc1C(=O)/C=C/c1ccc(NC(=O)Nc2ccccc2)cc1`, 31.9%.
Same read-out and setting: in the case of `COc1cc(/C=C/C(=O)c2cc(OC)c(OC)c(OC)c2)ccc1OCc1ccccc1` it was 42%.
`CC(O)C(NC(=O)C1CCCN1C(=O)CNC(=O)C1CC(=O)NCC(=O)NC(Cc2c[nH]c3ccccc23)C(=O)NC(Cc2ccc(O)cc2)C(=O)NCC(=O)NC(CO)C(=O)NC(CCC(N)=O)C(=O)NC(Cc2c[nH]c3ccccc23)C(=O)N1)C(=O)NCC(=O)NC(CCC(N)=O)C(=O)NC(CCCNC(=N)N)C(=O)NC(CC(=O)O)C(=O)O` (stereo unspecified): the growth was 91.5%.
As for `COc1cc(/C=C/C(=O)c2cc(OC)c(OC)c(OC)c2)ccc1OCc1ccc(F)cc1`, the growth is 45.8%.
Same read-out and setting: for `O=C(N/N=C/c1ccc([N+](=O)[O-])s1)c1[nH]c2ccc(Br)cc2c1-c1ccccc1` the value was 23.6%.
`N#Cc1c(-c2ccc(Cl)cc2)nc2c(-c3ccccc3)c(Nc3ccccc3)nn2c1N`: the growth is 35.1%.
Same read-out and setting: in the case of `O=C(Oc1ccc2ccc(=O)oc2c1)c1ccc(Cl)cc1` it was 98.5%; in that of `C#Cc1nc(C2=C(C)C(OC(=O)CCC(=O)O)CC2)cs1` (stereo unspecified), 101%.
The same measure, in the same setting: for `C#Cc1nc(C2=C(C)C(=N\O)/C(=N/O)C2)cs1` the value was 93.7%; for `O=C(N/N=C/c1ccco1)c1[nH]c2ccc(Br)cc2c1-c1ccccc1`, 30.3%.
Same read-out and setting: in the case of `COC(=O)C(Cc1ccccc1)NS(=O)(=O)/N=C1\NC(=O)NC1=C(Cl)Cl` (stereo unspecified) it was 100%; in that of `N#Cc1ccc(/C=N/NC(=O)c2[nH]c3ccc(Br)cc3c2-c2ccccc2)s1`, 18.3%; in that of `CCOc1ccc2nc(NC(=O)c3ccc(C(F)(F)F)cc3)sc2c1`, 98.1%.
